Results: PubChem BioAssay AID1813 (Broad Institute, 2009)
Hit rate of the full screen: of about 300,000 compounds, about 2,500 (0.83%) were called active. The full list was thinned out, with actives kept by preference. Values without a mark were called inactive. Rule as the data show it: active = inhibition above about 60%; inconclusive = no clear call, values can overlap the other calls; inactive = below that.

experiment: 5' untranslated region of α-synuclein, MLPCN primary screen (AID 1813); conditions: alpha-synuclein 5'UTR reporter, inhibitor activity; active compounds read high; tested at 7.5 µM;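 also: H4 neuroglioblastoma cells stably carrying SNCA 5'UTR luciferase fusion; 0% = DMSO wells and 100% = positive control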

Structure (SMILES)	inhibition
CCCCN(C(=O)c1ccc(C)o1)c1c(N)n(CCCC)c(=O)[nH]c1=O	11.8%
COC(=O)C1=C(C)N(c2ccc(C)cc2)/C(=C/c2ccc(O)cc2)C1=O	-12.4%
O=C(COC(=O)Cn1[nH]c(=O)c2ccccc2c1=O)Nc1c(Cl)cccc1C(F)(F)F	4.65%
CC1CCCN(S(=O)(=O)c2ccc(C(=O)Nc3nnc(-c4ccncc4)o3)cc2)C1 (stereo unspecified)	-13.6%
O=C(Cc1ccccc1)N1N=C(c2ccncc2)CC1(O)C(F)(F)F (stereo unspecified)	18.6%
CN(C)CCCN(C(=O)c1ccc(S(=O)(=O)N2CCCc3ccccc32)cc1)c1nc2ccc(F)cc2s1	74.2% (active)
CCCOc1ccc(C(=O)CCC(=O)OC(C)C(=O)Nc2ccc(NC(C)=O)cc2)cc1 (stereo unspecified)	-18.6%
CC(C)CCn1c(=O)c2c(nc3n2CCCN3Cc2ccccc2)n(C)c1=O	23.1%
CCOc1cc(N2CCOCC2)c(OCC)cc1NC(=O)COc1cccc2cccnc12	88.8% (active)
Nc1nonc1-n1nnc(C(=O)N/N=C/c2cc(Br)ccc2O)c1CSC1=NCCS1	94.1% (active)
Cc1oc2nc(SCC(=O)Nc3ccc(S(N)(=O)=O)cc3)nc(NC(=O)c3ccccc3)c2c1C	-1.45%
CCO[C@H]1OC(C(=O)N2CCN(Cc3ccccc3)CC2)=C[C@@H](c2cn(C(C)=O)c3ccccc23)[C@@H]1CCCO	14.2%
CCCCCn1c(=O)c(C(=O)OCC)c(Cl)c2ccccc21	92.6% (active)
CC(C)CC[n+]1ccn(C2=C([O-])c3ccccc3C(=O)/C2=N\S(=O)(=O)c2ccccc2)c1	-27.8%
CCOC(=O)N1CCN(S(=O)(=O)c2ccc(Br)cc2)CC1	-14.3%
Cc1nc2ccccn2c1C(=O)NN=C1CCN(C)CC1	18%
CCCOc1ccc(C(=O)C(CCC(CNCC)C(=O)c2ccc(OCCC)cc2)CNCC)cc1 (stereo unspecified)	107% (active)
CCOc1ccc(NC(=O)c2ccc(NC(=O)COC(=O)c3ccc(NC(=O)CC#N)cc3)cc2)cc1	-88.1%
CCCC1=Nc2cc(C(=O)NCCN3CCCC3)ccc2Sc2ccccc21	-14.6%
O=C(NCCOc1cccnc1)c1ccc(OC2CCN(Cc3ccccn3)CC2)cc1	95.3% (active)
CCN1CCN(CC(=O)c2cc(OC)c(OC)c(OC)c2)CC1	-44%
CCCOC1CCCN(C(=O)c2cc(COc3cncc(Cl)c3)on2)C1 (stereo unspecified)	-219%
O=S(=O)(NCc1ccc(Cl)cc1Cl)c1cccs1	-22.7%
CC(=O)Nc1ccc(S(=O)(=O)NC2Cc3ccccc3C2)cc1	-6.02%

Structure (SMILES)	inhibition
COc1cccc(Oc2ccc(N)cc2)c1	5.65%
CCN(CC)S(=O)(=O)c1ccc(N2CCCC2)c(NS(=O)(=O)c2cccs2)c1	-11.1%
CCOc1ccc2nc(NC(=O)c3cc([N+](=O)[O-])ccc3N3CCOCC3)sc2c1	1.05%
O=C(C1CCCO1)N1CCC(c2nc3ccccc3[nH]2)CC1 (stereo unspecified)	-15.4%
Cc1ccc2nc(-c3ccncc3)cc(C(=O)Nc3ccc4c(c3)OCCO4)c2c1	47.2%
CN(C)c1nc(N)nc(CSc2ccccn2)n1	-19.1%
CCOC(=O)CSC1=C(C#N)C(c2ccco2)C(C(=O)OCc2ccccc2)=C(C)N1 (stereo unspecified)	10.5%
C[C@H](NC(=O)c1nc[nH]c1C(=O)NCC(=O)OC(C)(C)C)c1ccccc1	24.4%
CCC1=C(OC(=O)N(CC)CC)N2C(=O)OC(=NCCc3c[nH]c4ccccc34)[C@]2(C)[C@H]2C1=CC[C@H]1C(=O)N(CC)C(=O)[C@H]12	-3.3%
NS(=O)(=O)c1cccnc1Nc1cccc(Cl)c1	-2.47%
CSCCC(NS(=O)(=O)c1ccc2c(c1)oc(=O)n2C)C(=O)NC1CCCc2ccccc21 (stereo unspecified)	1.15%
CCc1ccc2c(c1)C1(NN=C(c3ccccc3)S1)C(=O)N2 (stereo unspecified)	71.7% (active)
COC(=O)C1(C)NC(c2ccccc2OC)C2C(=O)N(c3ccccc3)C(=O)C21 (stereo unspecified)	0.536%
Cc1cc(Nc2ccc(Cl)cc2)nc(N2CCOCC2)n1	-19%
CCOC(=O)C(C)Oc1cccc2c(=O)n(CC(=O)NCCc3ccc(OC)c(OC)c3)ccc12 (stereo unspecified)	12.9%
COc1ccc(/C=C2\SC(=S)N(CCC(=O)Nc3ccccn3)C2=O)cc1OC	28.8%
CCOc1ccc2nc(N(CCCN(C)C)C(=O)c3ccc(C(=O)c4ccccc4)cc3)sc2c1	90.2% (active)
O=C1CCCc2c1[nH]c1ccc(Br)cc21	89% (active)
Cc1ccc2nc(-c3ccc(SCC(=O)Nc4cc(C)on4)nc3)[nH]c2c1	-160%
C=CCNC(=S)NNc1ncnc2sc3c(c12)CC(C)(C)OC3	5.75%
COc1ccc(CCn2c(=N)c(C(=O)NCC3CCCO3)cc3c(=O)n4cccc(C)c4nc32)cc1OC (stereo unspecified)	-9.36%
COc1ccc(Cc2nnc(NC(=O)c3ccc(OC)cc3OC)s2)cc1	-62.4%
Cc1ccc(S(=O)(=O)N2CCCCC2)cc1C(=O)N(C)CC(=O)Nc1cccc(F)c1	11%
CC1(C(=O)N/N=C/c2cc3c(cc2Br)OCO3)CC1(Br)Br (stereo unspecified)	4.98%

Structure (SMILES)	inhibition
O=S(=O)(c1ccc(-c2ccccc2)cc1)N1CCCC1	1.66%
Cc1ccc(NC(=O)CCC(=O)c2ccc(Br)cc2)cc1	1.65%
CCN(CC)c1ccc(/C=N/NC(=O)c2cnccn2)c(O)c1	72.3% (active)
COc1ccccc1N1CCN(C(=O)c2cc(=O)c3cc(C)cc(C)c3o2)CC1	78.3% (active)
O=C(CN1C(=O)C2C3C=CC(C3)C2C1=O)NCCc1ccccc1Cl (stereo unspecified)	-1.36%
COc1ccc(C)cc1N(CC(=O)N1CCCC1)S(=O)(=O)c1ccccc1	-6.96%
CCCCn1ccnc1C(=O)c1cccc(S(=O)(=O)N2c3ccccc3CC2C)c1 (stereo unspecified)	4.82%
CC(C)(C)c1cc(C(=O)N/N=C/c2ccc([N+](=O)[O-])s2)n[nH]1	64% (active)
CCCOc1cccc(C(=O)Nc2nnn(CCC)n2)c1	-87.6%
Cc1csc2nc(O)c(C(=O)NCCN3CCOCC3)c(=O)n12	0.0631%
CC[n+]1cc(C)ccc1/C=C/c1ccc(N(C)C)cc1	90.6% (active)
OCCCNc1nccc(-c2cc(Nc3cccc(Cl)c3)ncn2)n1	73.3% (active)
COCC(=O)N=Nc1c(O)[nH]c2ccccc12	3.62%
Cc1onc(-c2ccccc2Cl)c1C(=O)NCCn1ccc2ccccc21	29.7%
CC1(C)OC(=O)N2CCc3ccccc3C21C (stereo unspecified)	-10.7%
CCCc1nc(N2CCN(C)CC2)c2sc(=S)n(-c3ccccc3)c2n1	2.12%
CN(NC(=O)c1ccccc1F)c1nc(C(F)(F)F)nc2ccccc12	39.8%
Cc1nc(N2CCCCC2)sc1C=O	10.9%
CCOC(=O)c1c(C)[nH]c(C)c1S(=O)(=O)NCCCc1ccco1	0.398%
COc1ccc(/C=C/C(=O)Nc2ccc(C34CC5CC(CC(O)(C5)C3)C4)cc2)cc1OC	76.5% (active)
COc1ccc(-c2cc(=O)oc3cc(OCC(=O)N[C@@H](Cc4c[nH]c5ccccc45)C(=O)O)ccc23)cc1	9.25%
Cc1cccc(-c2nc(Nc3ccc(O)cc3)c3ccccc3n2)c1	2.9%
COc1ccc2c(c1)cc1n2CCN=C1NN	-27.8%
CC(Oc1ccccc1)C(=O)NN1Cc2ccccc2C1=N (stereo unspecified)	-12.4%

Structure (SMILES)	inhibition
CCOc1cccc(/C=C/c2ccc3ccccc3n2)c1OC(C)=O	49.2%
CCC1(CC)C(=O)C2=C3C1[C@H](C(=O)OC)C=C(C(=O)OC)C[C@H]3[C@H]1C(=O)N(Cc3ccccc3)C(=O)[C@H]1[C@H]2C (stereo partly specified)	6.19%
CC1=NNC(=O)C1Cc1c(Cl)cccc1Cl (stereo unspecified)	27%
CCC(=O)Nc1ccc2nc(C)n(Cc3ccccc3Cl)c(=O)c2c1	11.1%
COCCC(=O)N1CCC(Oc2ccc(C(=O)NCc3ccon3)cc2)CC1	-4.68%
N#C/C(=C\c1cccnc1)C(=O)Nc1ccc(SC(F)F)cc1	1.4%
Cc1onc(-c2ccccc2Cl)c1C(=O)N(Cc1ccc(N(C)C)cc1)C(C)C	73.1% (active)
COc1ccc(NC(=O)Cn2ncn3c(cc4ccccc43)c2=O)c(OC)c1OC	30%
Cc1ccc(NC(=O)Cn2nnc(C(=O)NCc3ccco3)c2N)c(C)c1	-2.22%
O=C1CCCC2=C1C(c1cccs1)n1nc(SCc3ccccc3)nc1N2 (stereo unspecified)	37.2%
COc1cc2c(cc1OC)C(C)N(S(=O)(=O)c1cnc(Cl)c(Cl)c1)CC2 (stereo unspecified)	36.4%
COc1ccc(NC(=O)CN(C)C(=O)Cc2coc3cc(C)c(C)cc23)cc1	6.29%
COc1ccc(N2CCN(C(=O)CNC(=O)c3ccc(Br)o3)CC2)cc1	0.266%
O=[N+]([O-])c1ccc2[nH]c3c(c2c1)CCCC3O (stereo unspecified)	10.7%
CCOC(=O)C1=C(C)Nc2nc3ccccc3n2C1c1cccs1 (stereo unspecified)	31.1%
Cc1ccc(C)c(NC(=O)COC(=O)Cn2c(C)csc2=O)c1	3.94%
CC12CCC(C(=O)N(c3cccc(Cl)c3)C1=O)C2(C)C (stereo unspecified)	15.6%
Cc1ccc(SCc2c(C(=O)N/N=C/c3cccnc3)nnn2-c2nonc2N)cc1	-2.9%
COc1ccc(Cl)cc1-n1c(=S)sc2c(=O)n(-c3ccc(F)cc3)c(SCC(=O)O)nc21	14.1%
Oc1c(CN2CCN(c3ccc(F)cc3)CC2)cc(Cl)c2cccnc12	69.6% (active)
CCOC(=O)C(C)n1cnc2c(nnn2-c2cccc(OC)c2)c1=O (stereo unspecified)	-35.8%
O=C(NCc1ccccc1)c1onc(CSc2nc3ccccc3[nH]2)c1C(=O)NCc1ccccc1	21.2%
Cn1cc(CNC(=O)c2ccc(OC3CCN(Cc4ccccn4)CC3)cc2)cn1	14.6%
CCOC(=O)c1ccc(NNC(C)=O)c([N+](=O)[O-])c1	-28%
